Experimental findings from publication PMC5540273 (PLoS ONE, 2017) are described below.

One test deals with AURKC. The conditions noted are these: concentration: 1 μM, replicates: in singlicate; n = 1.
Another test deals with AXL. The note with it: concentration: 1 μM, replicates: in singlicate, n = 1.
Another test deals with T1, BIKE.
T1 construct: gene BMP2K
The note with it: concentration: 1 μM, replicates: in singlicate, n = 1.

In another test the test system is BLK. The note with it: concentration: 1 μM, replicates: in singlicate; n = 1.
For a further test, the system named is BMPR1A. The note with it: concentration: 1 μM, replicates: in singlicate; n = 1.
Another test has as its system BMPR1B. The note with it: concentration: 1 μM, replicates: in singlicate, n = 1.
Another test relates to BMPR2. The conditions noted are these: concentration: 1 μM, replicates: in singlicate, n = 1.
For a further test, the system named is BMX. The note with it: concentration: 1 μM, replicates: in singlicate, n = 1.
In another test the test system is BRAF. The conditions noted are these: concentration: 1 μM, replicates: in singlicate, n = 1.
For a further test, the system named is T2, BRK.
T2 construct: gene PTK6
The note with it: concentration: 1 μM, replicates: in singlicate, n = 1.

Where “and” joins values, the source holds several entries; their conditions need not be identical. Equal values may be shown once. Read-outs that look alike come from different tables or passages of the source.
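Also: KINOMEscan kinase panel screen.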

`Cn1ccc2ncnc(Nc3ccc(Oc4cccc(Cl)c4)c(Cl)c3)c21`: the “%Inh” value worked out at 0% in the test on AURKC; 0% in the test on AXL; 0% in the test with BIKE; 14% in the test with BLK; 22% in the test with BMPR1A; 0% in the test with BMPR1B. In addition, the “%Inh” value came to 29% in the test with BMPR2, 13% in the test on BMX, 0% in the test with BRAF and 17% in the test with BRK.
Take `CC(=O)Nc1n[nH]c2ncc(-c3ccccc3)cc12` [SB-548492]: the “%Inh” value in the test on AURKC was found to be 32%; in the test with AXL, 21%; with BIKE it was 7%; in the test on BLK it was 28%; in the test with BMPR1A, 30%; with BMPR1B, 21%. Further, the “%Inh” value in the test with BMPR2 was 47%; in the test with BMX, 13%; in the test with BRAF, 0%; in the test with BRK it was 0%.
Turning to `CS(=O)(=O)CCNCc1ccc(-c2ccc3ncnc(Nc4ccc(OCc5ccccc5)c(Cl)c4)c3c2)o1.Cl` [GW574783], the “%Inh” value was found to be 2% in the test on AURKC; 42% in the test on AXL; 19% in the test on BIKE; 49% in the test on BLK; 0% in the test on BMPR1A; 0% with BMPR1B. The “%Inh” value with BMPR2 turned out to be 0%; in the test on BMX it was 19%; in the test on BRAF it was 9%; in the test with BRK, 0%.
For the compound `N#Cc1ccc(Oc2ccc(Nc3ncnc4cc[nH]c34)cc2Cl)cc1`, the “%Inh” value with AURKC turned out to be 11%; with AXL, 22%; with BIKE, 1%; in the test on BLK, 28%; in the test with BMPR1A it was 18%; with BMPR1B it was 8%. In addition, the “%Inh” value came out at 25% in the test on BMPR2, 13% in the test on BMX, 0% in the test on BRAF and 11% in the test on BRK.
Consider `FC(F)(F)c1ccc(-c2cc(-c3c[nH]nc3-c3ccccn3)ccn2)cc1` [GW599550], for which the “%Inh” value with AURKC worked out at 14%; with AXL it was 20%; with BIKE, 13%; in the test on BLK, 39%; with BMPR1A, 0%; with BMPR1B, 0%. Besides, the “%Inh” value in the test on BMPR2 turned out to be 25%; in the test with BMX it was 19%; with BRAF, 0%; with BRK, 8%.
`CNc1nccc(-c2c(-c3ccc(F)cc3)ncn2CCCN2CCOCC2)n1` [SB-222516]: the “%Inh” value in the test on AURKC was determined as 21%; in the test with AXL it was 14%; with BIKE it was 0%; in the test on BLK, 17%; in the test on BMPR1A, 13%; in the test on BMPR1B it was 0%. Also, the “%Inh” value stood at 30% in the test on BMPR2, 3% with BMX, 6% in the test on BRAF and 0% in the test on BRK.
`FC(F)(F)c1cc(Nc2nccc(-c3c(-c4ccc(Cl)cc4)nn4ncccc34)n2)ccc1Cl` [GW829351]: the “%Inh” value with AURKC, in the test with AXL, with BIKE, in the test on BLK, with BMPR1A and in the test on BMPR1B was 0% in each case. Moreover, the “%Inh” value worked out at 4% in the test on BMPR2, 0% in the test on BMX, 0% in the test with BRAF and 0% in the test on BRK.
Consider `Clc1cc(Nc2ncnc3cc[nH]c23)ccc1OCc1ccccn1`, for which the “%Inh” value was found to be 0% in the test with AURKC; 19% in the test on AXL; 0% in the test with BIKE; 0% in the test with BLK; 25% in the test on BMPR1A; 8% in the test on BMPR1B. Also, the “%Inh” value in the test with BMPR2 turned out to be 17%; with BMX, 20%; in the test on BRAF, 0%; in the test on BRK it was 4%.
Consider `COc1ccc(-c2nc3n(c2-c2ccncc2)CCC3)cc1` [SKF-104493], for which the “%Inh” value in the test with AURKC was 0%; with AXL (1 µM), 14% and 0%; in the test with BIKE (1 µM) it was 10% and 0%; in the test on BLK it was 0%; in the test on BMPR1A it was 0%; with BMPR1B (1 µM) it was 0% and 1%. The “%Inh” value with BMPR2 (1 µM) was 39% and 2%; with BMX (1 µM) it was 0% and 11%; with BRAF (1 µM), 23% and 0%; in the test with BRK (1 µM) it was 2% and 0%.
As for `NC(=O)c1sc(-n2cnc3ccccc32)cc1OCc1ccccc1F` [GSK1024306], the “%Inh” value is reported as 38% in the test on AURKC; 0% in the test on AXL; 60% in the test with BIKE; 0% in the test with BLK; 0% with BMPR1A; 0% with BMPR1B. The “%Inh” value with BMPR2 is reported as 27%; in the test with BMX, 6%; in the test with BRAF, 0%; with BRK it was 14%.
Take `CC(C)(C)c1ccc(-n2cnc3c(N)ncnc32)cc1` [SKF-97263]: the “%Inh” value in the test with AURKC stood at 16%; in the test with AXL, 15%; in the test with BIKE, 19%; in the test on BLK it was 6%; in the test on BMPR1A, 0%; with BMPR1B, 5%. The “%Inh” value in the test with BMPR2 is reported as 6%; with BMX, 16%; with BRAF, 0%; with BRK, 6%.
For `Fc1cccc(COc2ccc(Nc3ncnc4cc[nH]c34)cc2Cl)c1`, the “%Inh” value was found to be 8% in the test on AURKC; 16% with AXL; 9% in the test on BIKE; 1% in the test on BLK; 21% in the test with BMPR1A; 16% in the test with BMPR1B. Besides, the “%Inh” value with BMPR2 is listed as 15%; with BMX, 6%; in the test on BRAF it was 0%; in the test on BRK it was 11%.
Regarding `O=C(CCO)NCCn1ccc2ncnc(Nc3ccc(Oc4cccc(C(F)(F)F)c4)c(Cl)c3)c21`, the “%Inh” value in the test on AURKC, in the test with AXL, in the test on BIKE, in the test on BLK, with BMPR1A and with BMPR1B was 0% in each case. Also, the “%Inh” value with BMPR2 stood at 0%; with BMX it was 0%; in the test with BRAF it was 0%; in the test with BRK, 13%.
As to `Nc1nccc2scc(-c3ccc4c(c3)CCN4C(=O)Cc3cc(F)ccc3F)c12` [GSK2587663], the “%Inh” value in the test on AURKC came out at 35%; in the test with AXL it was 41%; with BIKE, 10%; in the test on BLK, 54%; in the test with BMPR1A it was 0%; in the test on BMPR1B, 0%. Further, the “%Inh” value with BMPR2 is on record as 0%; in the test on BMX it was 23%; in the test with BRAF it was 3%; in the test on BRK, 32%.
As to `OCCOCCn1ccc2ncnc(Nc3ccc(Oc4cccc(Cl)c4)c(Cl)c3)c21`, the “%Inh” value is 0% in the test on AURKC; 0% in the test on AXL; 0% with BIKE; 3% with BLK; 1% in the test on BMPR1A; 0% in the test on BMPR1B. For the same compound, the “%Inh” value in the test on BMPR2 is listed as 0%; with BMX it was 13%; with BRAF it was 0%; with BRK it was 0%.
In the case of `FC(F)(F)c1ccc(-c2nn3ncccc3c2-c2ccnc(Nc3cccc(C(F)(F)F)c3)n2)cc1` [GW828205], the “%Inh” value in the test with AURKC is recorded as 12%; in the test with AXL, 0%; with BIKE, 1%; in the test on BLK, 1%; with BMPR1A, 0%; with BMPR1B it was 0%. The “%Inh” value in the test with BMPR2, with BMX, in the test with BRAF and in the test with BRK was 0% throughout.
For `COc1ccc(Nc2nccc(N3CCC(NC(=O)Nc4ccc5c(c4)OCO5)C3)n2)cc1` (centres unmarked) [GSK1379745], the “%Inh” value in the test with AURKC stood at 43%; in the test with AXL, 22%; with BIKE it was 33%; in the test on BLK, 25%; in the test with BMPR1A it was 13%; in the test on BMPR1B it was 0%. Also, the “%Inh” value was 23% in the test with BMPR2, 13% in the test with BMX, 2% with BRAF and 10% with BRK.
